“And” between values parts separate entries of the source, which are not always exact repeats. Identical values can stand only once. Screen size: about 220,000 compounds; about 910 (0.41%) were called active. This is one part of a sample in which actives are shown more often than they occur. Measured potencies and affinities stand elsewhere. Unmarked numbers belong to inactive results.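 Rule for the calls: active = primary inhibition above the hit cutoff, then over 50% inhibition at one or more dose response concentrations (cut at about 23% in these data, passing the limit was not always enough); inconclusive = conflicting primary data, or primary hits not chosen for dose response; inactive = low primary inhibition, or under 50% at every dose.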
Molecular target: Aminopeptidase N (Plasmodium falciparum (isolate 3D7)) (UniProt O96935)
Experiment: malaria alanyl aminopeptidase activity blockers – biochemical, fluorogenic H-Leu-NHMec substrate, 1536-well (AID 1445);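 note: plate controls were DMSO full reaction for no effect and no enzyme background for full effect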
Details: recombinant M1AAP, H-Leu-NHMec fluorogenic kinetic assay; at 30 µM, active compounds read high unless noted

Chain of Aminopeptidase N (Plasmodium falciparum (isolate 3D7)) (O96935 whole entry, looked up): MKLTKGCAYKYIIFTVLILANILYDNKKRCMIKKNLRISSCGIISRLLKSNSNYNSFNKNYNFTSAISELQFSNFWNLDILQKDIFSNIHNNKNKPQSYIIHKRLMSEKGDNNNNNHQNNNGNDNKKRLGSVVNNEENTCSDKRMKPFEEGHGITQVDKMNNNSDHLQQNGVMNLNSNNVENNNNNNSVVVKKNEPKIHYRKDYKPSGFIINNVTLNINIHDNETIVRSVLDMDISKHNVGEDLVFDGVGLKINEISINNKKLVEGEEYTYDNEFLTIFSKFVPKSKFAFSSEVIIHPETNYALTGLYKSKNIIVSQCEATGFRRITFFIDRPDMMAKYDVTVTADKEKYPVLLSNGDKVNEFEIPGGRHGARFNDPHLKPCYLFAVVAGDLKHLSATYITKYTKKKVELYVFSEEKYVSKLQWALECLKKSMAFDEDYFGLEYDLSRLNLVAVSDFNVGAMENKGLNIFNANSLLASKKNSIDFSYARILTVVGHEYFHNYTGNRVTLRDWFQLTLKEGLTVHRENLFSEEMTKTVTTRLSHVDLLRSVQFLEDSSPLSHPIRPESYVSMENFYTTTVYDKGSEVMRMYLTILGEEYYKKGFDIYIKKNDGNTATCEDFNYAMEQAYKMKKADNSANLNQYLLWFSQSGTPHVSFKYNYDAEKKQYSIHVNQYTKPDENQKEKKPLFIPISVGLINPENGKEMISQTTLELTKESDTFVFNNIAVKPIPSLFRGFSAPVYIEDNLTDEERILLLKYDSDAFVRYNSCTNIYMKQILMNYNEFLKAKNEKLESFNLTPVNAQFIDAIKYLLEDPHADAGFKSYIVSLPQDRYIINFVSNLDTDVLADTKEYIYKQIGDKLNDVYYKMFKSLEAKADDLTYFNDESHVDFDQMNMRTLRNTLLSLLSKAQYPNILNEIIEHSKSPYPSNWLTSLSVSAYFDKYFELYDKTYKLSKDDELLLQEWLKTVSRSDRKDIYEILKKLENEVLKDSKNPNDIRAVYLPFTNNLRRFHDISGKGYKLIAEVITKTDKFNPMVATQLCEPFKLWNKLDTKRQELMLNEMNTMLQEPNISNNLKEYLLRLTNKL

| Compound | inhibition |
| --- | --- |
| Cc1ccccc1C(=O)Nc1ccnc(-c2ccncc2)n1 | -1.17% |
| O=C(O)CSCC(=O)Nc1ccc(-c2nc3ccccc3s2)cc1 | 7.28% |
| O=C(CCC(=O)N(CC(=O)NC1CCCC1)Cc1ccc2c(c1)OCO2)Nc1nccs1 | 12.3% |
| CCN1C(=O)C2(C(C#N)=C(N)Oc3n[nH]c(-c4ccccc4)c32)c2ccccc21 (stereo not given) | -4.58% |
| CS(=O)(=O)c1ccc(Cl)c(NC(=O)COC(=O)c2cccc(C#N)c2)c1 | 6.76% |
| CS(C)(=O)=NS(=O)(=O)c1ccc(Cl)cc1 | 1.82% |
| COc1ccc([N+](=O)[O-])cc1N(CC(O)CN1CCCC1)S(=O)(=O)c1ccc(C)cc1 (stereo not given) | 2.31% |
| CCOc1ccc(S(=O)(=O)N2CCOCC2)cc1[N+](=O)[O-] | 1.27% |
| COCc1cc(C)nc(N/N=C/c2ccc(-c3ccc(C(=O)O)c(Cl)c3)o2)c1C#N | 15.5% |
| CCOc1ccc2ncc(S(=O)(=O)c3ccccc3)c(N3CCN(c4ccc(OC)cc4)CC3)c2c1 | 3.98% |
| Cc1ccc(CN(Cc2cc3cc4c(cc3[nH]c2=O)OCCO4)Cc2nnnn2Cc2ccco2)cc1 | 22.7% |
| CCOC(=O)c1c(NC(=O)C2CCCO2)sc(C)c1C (stereo not given) | 2.42% |
| O=C(c1ccc(COCC(F)(F)F)o1)N1CCCCCC1 | -0.95% |
| Nc1nc(NC(=O)c2ccccc2Cl)nn1-c1ccccc1 | -0.99% |
| Cn1c(=O)n(CCc2ccccc2)c(=O)c2c1ncn2Cc1ccccc1 | 2.43% |
| O=[N+]([O-])c1ccc(Oc2c(F)c(F)nc(N3CCCC3)c2F)cc1 | 1.61% |
| NC(=O)c1cccc(CC(=O)c2ccccc2)c1 | 8.26% |
| CCOc1cc(CNc2ccc(O)cc2)cc(Br)c1OCc1ccccc1F | 25.5% (active) |
| O=c1oc(-c2ccccc2NS(=O)(=O)c2ccccc2)nc2ccccc12 | 9.41% |
| Cc1ccc(Cl)cc1N1CCN(C(CC(C)C)c2nnnn2CC2CCCO2)CC1 (stereo not given) | -6.33% |
| COCCn1c(SCC(=O)NC(=O)NCc2ccccc2)nc2ccccc21 | -0.93% |
| C=CCC(=O)N1CCCC(CCC(=O)NCc2ccccc2F)C1 (stereo not given) | 9.17% |
| O=C(O)CCC(=O)N1N=C(c2ccco2)CC1c1cccs1 (stereo not given) | -6.29% |
| COc1ccc(-c2[nH]c(-c3ccccc3)nc2SCC(=O)NCc2ccco2)cc1OC | 4.65% |

| Compound | inhibition |
| --- | --- |
| CC(=O)N1CCN(c2ccc(NC(=O)c3ccc(Br)o3)cc2Cl)CC1 | 4.42% |
| N#CC1=C(N)C2=CCCC[C@H]2[C@H](c2ccccc2)C1(C#N)C#N | 0.19% |
| Cc1cnc(NC(=O)c2sc3ccccc3c2Cl)s1 | 5.85% |
| C=CCNc1nc2ccccc2c(=O)[nH]1 | 7.55% |
| O=C(NCc1cccs1)C1CCN(S(=O)(=O)N2CCCC2)CC1 | 4.08% |
| CCN1C(=O)C2(C(C#N)=C(N)Oc3n[nH]c(-c4ccc(Cl)cc4)c32)c2ccccc21 (stereo not given) | -0.38% |
| Cc1nn2c(=O)c(NC(=O)c3ccc(F)cc3)cnc2s1 | 6.66% |
| CCc1ccc(NC(=O)CSCCO)cc1 | -0.74% |
| COc1ccc(-n2c(=S)[nH]c3cc(C(=O)NCc4ccco4)ccc3c2=O)cc1OC | 7.75% and 12.6% |
| CC(C)c1cc(C(=O)Nc2sc3c(c2C#N)CCC3)no1 | 20.6% |
| C/C=C\C(=O)Nc1cccc(C2=NOC3(C2)C[C@@H](C(N)=O)N(C(=O)c2ccccc2)C3)c1 (stereo not given in full) | 7.63% |
| COc1ccc(O)c(C2NC(CC(C)C)(C(=O)O)C3C(=O)N(Cc4ccccc4)C(=O)C23)c1 (stereo not given) | 13.5% |
| O=C(CCCN1C(=O)/C(=C/c2ccco2)SC1=S)Nc1cccc(C(=O)O)c1 | 6.76% |
| O=C(/C=C\Nc1ccc2c(c1)OCO2)c1ccc(Cl)s1 | 3.02% |
| COc1cc(/C=C2/C(=N)N3C(c4ccccc4)=CSC3=NC2=O)ccc1OCC(=O)O | 8.04% |
| COc1ccc(C2CC(c3ccccc3)=NN2C(=O)COC(=O)C2CC2)cc1 (stereo not given) | 8.28% |
| O=C(Nc1cccs1)Nc1ccc(Br)cc1F | 5.12% |
| Cc1nn2c(N3CCCC3)c3c(nc2c1-c1ccccc1)CCC3 | 7% |
| COc1cc(/C=C/C(=O)OCC(=O)NCc2cccs2)ccc1OC(F)F | 4.72% |
| COc1ccc(N2CCN(c3ccc(N4C(=O)CC(C)C4=O)cc3[N+](=O)[O-])CC2)cc1 (stereo not given) | -8.33% |
| O=C(NN1C(=O)/C(=C\c2ccc(O)c([N+](=O)[O-])c2)SC1=S)c1ccccc1Cl | 19.8% |
| Cn1c(Cc2ccccc2)nnc1SCC(=O)NC1CCCCC1 | -1.27% |
| Cc1cccc(OCC(=O)NCC(=O)N/N=C/c2cccnc2)c1 | 8.13% |
| COc1ccc(-n2c(SCC(=O)Nc3cc(C)on3)nc3c([nH]c4ccccc43)c2=O)cc1 | 0.91% |

| Compound | inhibition |
| --- | --- |
| COc1ccc2cc3cc(C(=O)NCCCN4CCOCC4)oc3nc2c1 | 18.2% |
| CN(CC(=O)Nc1ccc(N2CCOCC2)cc1)C(=O)COc1ccccc1F | 0.51% |
| N#Cc1nc(Cc2cccc3ccccc23)oc1NCCCN1CCOCC1 | 6.12% |
| CN(C)C(=O)c1c([N+](=O)[O-])c(C(C)(C)C)nn1C | 9.14% |
| CCOC(=O)CSc1ccc(S(=O)(=O)N2CCCC2)cc1[N+](=O)[O-] | -0.65% |
| COc1cccc(OC)c1C(=O)Nn1c(-c2cccc(C)c2)nc2ccccc2c1=O | 6.13% |
| C=CCN1C(=O)/C(=c2\sc3nc(=O)c(Cc4ccc(OC)c(OC)c4)nn3c2=O)c2ccccc21 | 11.6% |
| CCCCOc1ccc(C(=O)O)cc1 | 9.1% |
| O=C(Nc1ccc(Br)cc1)c1cccn1-c1ncc(C(F)(F)F)cc1Cl | -0.41% |
| Cc1ccc2c(c1)NCCO2 | 9.62% |
| Cc1noc(NS(=O)(=O)c2ccc(NC(=O)c3ccc(N4C(=O)c5ccccc5C4=O)cc3)cc2)c1C | -1.13% |
| C=CCn1c(N)cc(=O)nc1SCC(=O)NC(C)c1ccccc1 (stereo not given) | -2.4% |
| COc1ccc(C2NC(=S)NC(C)=C2C(=O)N2CCOCC2)cc1 (stereo not given) | 0.92% |
| O=C(NC1CCCCC1)c1ccc(CNc2ccccc2)o1 | 3.72% |
| C#CCOCCOCCOCCNc1nc(N2CCOCC2)nc(N2CCN(C(=O)[C@H]([C@@H](C)CC)n3cc(CCCCN)nn3)CC2)n1 | 0.08% |
| CC(=O)Nc1cc2c(cc1[N+](=O)[O-])OCCO2 | 6.17% |
| O=C1C2=C(c3ccccc31)[N+](=O)[C@@H]1CCCC[C@@H]1N2[O-] | 8.78% |
| C#CCN1C(=O)S/C(=C/c2cc(C)n(CC)c2C)C1=O | 9.33% |
| COc1ccc(Cl)cc1NC(=S)N1CCN(S(C)(=O)=O)CC1 | 5.32% |
| COCCn1c(SCC(=O)Nc2cccc(OC)c2)nc2c(oc3ccccc32)c1=O | -5.31% |
| CC(=O)Nc1ccc(NC(=O)Cn2nc([N+](=O)[O-])c(Br)c2C)cc1 | -1.26% |
| COC(=O)c1c(C(=O)OC)c(-c2cccc(Cl)c2)n2c1CS(=O)C2 (stereo not given) | 12.7% |
| C/C(=N\NC(=O)c1cc2ccccc2cc1O)c1cc2ccccc2o1 | 3.43% |
| Cc1ccc(N2NC(=O)/C(=C/c3ccc(-c4ccc(Cl)c(C(=O)O)c4)o3)C2=O)cc1 | 5.62% |

| Compound | inhibition |
| --- | --- |
| O=C(O)C(CC1CCCCC1)N1CCS(=O)(=O)CC1 (stereo not given) | -6% |
| O=C(N/N=C/c1cc(Cl)cc([N+](=O)[O-])c1O)C1CC1 | 29.8% |
| O=C(Cn1cnc([N+](=O)[O-])n1)N/N=C/c1ccccc1O | 0.91% |
| Cc1cccc(NC(=O)c2ccccc2OCC(=O)c2ccc(F)cc2)c1 | 3.15% |
| COC1=C(Nc2ccccc2OC)C(=O)c2ccccc2C1=O | 7.8% |
| COc1ccc(NC(=O)NCc2ccco2)c(OC)c1 | 1.06% |
| O=C(NC1CCCC1)C(c1ccncc1)N(Cc1cccs1)C(=O)c1csnn1 (stereo not given) | 24.6% (active) |
| CC1CCCCN1S(=O)(=O)c1cnc(Cl)c(Br)c1 (stereo not given) | -7.81% |
| CC(C)OC(=O)CSc1ncnc2c1cnn2Cc1ccccc1 | 0.69% |
| Cc1cccc(N2C(=O)CC(N3CCC(c4nc5ccccc5[nH]4)CC3)C2=O)c1 (stereo not given) | 3.73% |
| CCCCN(CCCC)CC(O)CN1C(=O)NC(C)(C)C1=O (stereo not given) | -3.19% |
| O=C(NCCc1ccccc1)C1CCN(C(=O)c2sccc2-n2cccc2)CC1 | 5.4% |
| CC(=O)NC(=S)NNC(=O)COc1ccc([N+](=O)[O-])cc1 | -19.9% |
| C=CCNC(=S)Nc1ccc(C(N)=O)cc1 | 4.91% |
| CCCCN(CC)S(=O)(=O)c1ccc2c(c1)CCCN2C(C)=O | -2.36% |
| COc1ccc(N2CSC3=C(C#N)C(c4cccs4)CC(=O)N3C2)cc1 (stereo not given) | 31.7% |
| COCc1cc(C)nc(OCC(=O)N/N=C/c2ccco2)c1C#N | 9.71% |
| CCS(=O)(=O)N1CCC(C(=O)NCc2ccc(F)cc2)CC1 | 5.77% |
| C1CCN(c2nc3nonc3nc2NCC2CCOCC2)CC1 | 7.54% |
| CCc1cccc(CC)c1NC(=O)COn1nnc2ccc(C(F)(F)F)cc21 | -1.32% |
| CCOc1cc(C2C3=C(CC(C)(C)CC3=O)OC3=C2C(=O)CC(C)(C)C3)cc([N+](=O)[O-])c1O | 14.2% |
| CCn1c(=O)c(C(=O)NNS(=O)(=O)c2ccc(C)cc2)c(O)c2ccccc21 | 5.97% |
| COc1ccc(CNC(=O)c2ccccc2SC)cc1 | -2.23% |
